Results filed as inconclusive are left out. The source made the active and inactive calls. Unless noted, the call rests on the fitted dose curve; in most records, active means well fitted curve in the direction sought with a large enough effect in the repeat runs; inconclusive means weak or mixed curves; inactive means no such curve, though single readings can be large; an effect the other way counts as inactive or inconclusive.
Key:
[1] = qHTS assay to identify small molecule antagonists of the sonic hedgehog signaling (Shh) pathway (AID 1259369; calls by dose curve; further: nearly all actives have a fitted effect of over 45% in size)
Outline: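 NIH/3T3-derived Gli1-Luc reporter cells plated 4 h, dosed with compound, then stimulated with conditioned medium for 24 h at 37 C. Firefly luciferase luminescence read after 30 min with detection reagent at room temperature.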

[2] = biological target: Estrogen receptor beta (Homo sapiens) (UniProt Q92731); assay: qHTS assay to identify small molecule agonists of the estrogen receptor beta (ER-beta) signaling pathway (AID 1259377; active means well fitted activation curve with a large enough effect in the signal ratio in the repeat runs, not every such curve was filed as active; the % refers to the signal ratio)
Outline: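 In HEK293T cells bearing a UAS-beta-lactamase reporter under ER-beta control, DMSO-delivered compounds were incubated for 16 hr at 37C. Activity was detected as fluorescence 2 hours after LiveBLAzer B/G FRET substrate addition.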

[3] = biological target: Estrogen receptor beta (Homo sapiens) (UniProt Q92731); assay: qHTS assay to identify small molecule antagonists of the estrogen receptor beta (ER-beta) signaling pathway (AID 1259378; active means well fitted inhibition curve with a large enough effect in the signal ratio in the repeat runs, not every such curve was filed as active; the % refers to the signal ratio)
Outline: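 ER-beta-UAS-bla HEK293T (GripTite) cells in 2% charcoal-stripped FBS medium were preincubated 6 hr at 37C, dosed with compound, then stimulated with 1 nM E2 (final) for 16 hr; beta-lactamase reporter read by B/G FRET fluorescence after 2 hr substrate loading.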

[4] = qHTS assay to identify small molecule agonists of the androgen receptor (AR) signaling pathway in the presence of an antagonist - cell viability counter screen (AID 1259379);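 further: MDA-kb2 human breast cancer cells carrying an MMTV luciferase reporter; series mostly up to about 92 µM; nearly all actives have a fitted effect of over 25% in size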
Outline: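 MDA-kb2 cells (MMTV-luciferase, AR/GR), 3,000/well, 5 h attachment, then 3.0 µM nilutamide (final) and compounds at 15 concentrations. Viability by CellTiter-Fluor fluorescence after 16 h at 37 °C, 0% CO2, in the reporter wells.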

[5] = qHTS assay to identify small molecule agonists of the estrogen receptor beta (ER-beta) signaling pathway - cell viability counter screen (AID 1259380); further: nearly all actives have a fitted effect of over 30% in size
Outline: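 ER-beta-UAS-bla HEK293T cells in medium with 2% charcoal-stripped FBS, pre-incubated 6 hr, then treated 16 hr at 37C. Cytotoxicity read in the same wells by CellTiter-Glo luminescence after 30 min at room temperature.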

[6] = qHTS assay to identify small molecule antagonists of the estrogen receptor beta (ER-beta) signaling pathway - cell viability counter screen (AID 1259382); further: series mostly up to about 92 µM; nearly all actives have a fitted effect of over 55% in size
Outline: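 ER-beta-UAS-bla HEK293T cells in 2% charcoal-stripped FBS medium, treated with compound plus 1 nM 17-beta-estradiol for 16 h at 37C. Viability read by CellTiter-Glo luminescence after 30 min at room temperature in the same wells.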

[7] = biological target: Estrogen receptor (Homo sapiens) (UniProt P03372); assay: qHTS assay to identify small molecule agonists of the estrogen receptor alpha (ER-alpha) signaling pathway in the presence of an antagonist (AID 1259383; calls by dose curve; further: top concentration of the series differs between compounds; nearly all actives have a fitted effect of over 15% in size)
Outline: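 VM7Luc4E2 cells express endogenous full-length ER-alpha with an ERE-luciferase reporter and were hormone-deprived for 5 days. Compounds at 15 concentrations were added with 10.0nM ICI-182,780 for 22hr at 37C. Luminescence was read with ONE-Glo.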

[8] = biological target: Thyrotropin receptor (Homo sapiens) (UniProt P16473); assay: qHTS assay to identify small molecule antagonists of the thyroid stimulating hormone receptor (TSHR) signaling pathway (AID 1259385; calls by dose curve; further: nearly all actives have a fitted effect of over 20% in size)
Outline: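 TSHR-HEK293 cells were plated and held 18 h at 37C/5% CO2, then given compound plus Ro20-1724 and stimulated with TSH at 1.5 ng/mL final. After 30 min at room temperature, cAMP was detected with cAMP-d2/anti-cAMP-cryptate (1 h) by fluorescence.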

[9] = qHTS assay to identify small molecule agonists of the estrogen receptor alpha (ER-alpha) signaling pathway in the presence of an antagonist - cell viability counter screen (AID 1259386);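 further: series mostly up to about 92 µM; cells exposed to compounds for 22 h at 37 °C before the viability read; nearly all actives have a fitted effect of over 30% in size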
Outline: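 Cell viability in VM7Luc4E2 cells (endogenous full-length ER-alpha) measured by CellTiter-Fluor fluorescence in the same wells as the luciferase screen. Cells pre-cultured 5 days in charcoal-stripped serum, then treated 22 h with compounds at 15 concentrations plus 10.0nM ICI-182,780.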

[10] = biological target: Progesterone receptor (Homo sapiens) (UniProt P06401); assay: qHTS assay to identify small molecule agonists of the progesterone receptor (PR) signaling pathway (AID 1346784; calls by dose curve; further: nearly all actives have a fitted effect of over 30% in size)
Outline: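 Using charcoal-stripped serum (2%) to limit endogenous steroids, PR-UAS-bla HEK 293T cells received compounds for 16 hr at 37C after 6 hr plating; beta-lactamase FRET fluorescence was recorded following 2 hr substrate loading at room temperature.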

[11] = biological target: Progesterone receptor (Homo sapiens) (UniProt P06401); assay: qHTS assay to identify small molecule antagonists of the progesterone receptor (PR) signaling pathway (AID 1346795; active means well fitted inhibition curve with a large enough effect in the signal ratio in the repeat runs, not every such curve was filed as active; the % refers to the signal ratio)
Outline: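 Inhibition of R5020-induced (1 nM final) beta-lactamase reporter signal in PR-UAS-bla HEK293T cells was scored by FRET fluorescence after overnight (16 hr) compound treatment.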

[12] = qHTS assay to identify small molecule antagonists of the progesterone receptor (PR) signaling pathway - cell viability counter screen (AID 1346798); further: series mostly up to about 92 µM; nearly all actives have a fitted effect of over 50% in size
Outline: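 ATP content as viability readout: CellTiter-Glo luminescence, 30 min room temperature, in PR-UAS-bla HEK293T cells after 16 hr compound/R5020 treatment at 37C and 5% CO2.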

[13] = qHTS assay to identify small molecule agonists of the progesterone receptor (PR) signaling pathway - cell viability counter screen (AID 1346799; calls by dose curve; further: nearly all actives have a fitted effect of over 45% in size)
Outline: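 Cytotoxicity in PR-bla HEK293T cells: 16 h compound, 37C; CellTiter-Glo added post-FRET read; luminescence after 30 min RT.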

[14] = qHTS assay to identify small molecule antagonists of the TGF-beta/Smad signaling pathway - cell viability counter screen (AID 1346824); further: nearly all actives have a fitted effect of over 50% in size
Outline: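 SBE-bla HEK 293T cells were plated overnight at 37 C, then given compounds in DMSO plus TGF-beta1 (added as 0.25 ng/mL solution) for 5 hr. After the bla read, CellTiter-Glo was added to the same wells and luminescence read after 30 min at room temperature.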

[15] = qHTS assay to identify small molecule agonists of the TGF-beta/Smad signaling pathway - cell viability counter screen (AID 1346829); further: top concentration of the series differs between compounds; nearly all actives have a fitted effect of over 45% in size
Outline: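 Compound-treated SBE-bla HEK 293T cells (5 hr, 37 C) were assessed for viability with CellTiter-Glo in parallel with the reporter read.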

[16] = qHTS assay to identify small molecule agonists of the TGF-beta/Smad signaling pathway (AID 1346859; active means well fitted activation curve with a large enough effect in the signal ratio in the repeat runs, not every such curve was filed as active; the % refers to the signal ratio; further: series mostly up to about 77 µM)
Outline: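 Stable Smad binding element-beta-lactamase HEK 293T cells; 5 hr compound exposure at 37 C under 5% CO2; 2 hr room-temperature substrate step; fluorescence excited at 405 nm, collected at 460 nm and 530 nm.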

[17] = biological target: Thyrotropin-releasing hormone receptor (Homo sapiens) (UniProt P34981); assay: qHTS assay to identify small molecule antagonists of the thyrotropin-releasing hormone receptor (TRHR) signaling pathway (AID 1346877; active means well fitted inhibition curve with a large enough effect in the repeat runs, not every such curve was filed as active; further: series mostly up to about 51 µM)
Outline: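 TRHR-expressing HEK293 cells loaded with calcium dye for 2 h at 37 C; compounds pre-incubated 5 min at room temperature before TRH challenge at 1 nM final. Intracellular calcium fluorescence read kinetically for 3 min; 15 concentrations in triplicate.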

[18] = biological target: Thyrotropin-releasing hormone receptor (Homo sapiens) (UniProt P34981); assay: qHTS assay to identify small molecule agonists of the thyrotropin-releasing hormone receptor (TRHR) signaling pathway (AID 1346891; calls by dose curve; further: series mostly up to about 58 µM)
Outline: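 In 1536-format, 1500 TRHR-Hek293 cells per well grew 18 h, took up calcium dye for 2 h at 37 °C, received compound, and were read kinetically; 15-point titrations, triplicates.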

[19] = qHTS assay to identify small molecule agonists or antagonists of the thyroid stimulating hormone receptor (TSHR) signaling pathway - wild type cell line counter screen (AID 1259384; calls by dose curve)
Outline: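 Wild-type HEK293 cells were plated 18 h at 37 C/5% CO2, pin-dosed with compound plus Ro20-1724 medium, held 30 min at room temperature, then given cAMP-d2 and anti-cAMP-cryptate; fluorescence was read after 1 h. Fifteen concentrations, triplicate.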

[20] = biological target: Androgen receptor (Homo sapiens) (UniProt P10275); assay: qHTS assay to identify small molecule agonists of the androgen receptor (AR) signaling pathway in the presence of an antagonist (AID 1259381; calls by dose curve; further: nearly all actives have a fitted effect of over 15% in size)
Outline: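 MDA-kb2 cells carrying MMTV-luciferase (AR/GR responsive), 3,000 cells/well, co-treated with 3.0 uM nilutamide final. Compounds at 15 concentrations, 16 hr at 37C without CO2. Luciferase luminescence read after 30 min with ONE-Glo.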

Measured: Potency

Chain of Progesterone receptor (Homo sapiens) (P06401 whole entry, looked up): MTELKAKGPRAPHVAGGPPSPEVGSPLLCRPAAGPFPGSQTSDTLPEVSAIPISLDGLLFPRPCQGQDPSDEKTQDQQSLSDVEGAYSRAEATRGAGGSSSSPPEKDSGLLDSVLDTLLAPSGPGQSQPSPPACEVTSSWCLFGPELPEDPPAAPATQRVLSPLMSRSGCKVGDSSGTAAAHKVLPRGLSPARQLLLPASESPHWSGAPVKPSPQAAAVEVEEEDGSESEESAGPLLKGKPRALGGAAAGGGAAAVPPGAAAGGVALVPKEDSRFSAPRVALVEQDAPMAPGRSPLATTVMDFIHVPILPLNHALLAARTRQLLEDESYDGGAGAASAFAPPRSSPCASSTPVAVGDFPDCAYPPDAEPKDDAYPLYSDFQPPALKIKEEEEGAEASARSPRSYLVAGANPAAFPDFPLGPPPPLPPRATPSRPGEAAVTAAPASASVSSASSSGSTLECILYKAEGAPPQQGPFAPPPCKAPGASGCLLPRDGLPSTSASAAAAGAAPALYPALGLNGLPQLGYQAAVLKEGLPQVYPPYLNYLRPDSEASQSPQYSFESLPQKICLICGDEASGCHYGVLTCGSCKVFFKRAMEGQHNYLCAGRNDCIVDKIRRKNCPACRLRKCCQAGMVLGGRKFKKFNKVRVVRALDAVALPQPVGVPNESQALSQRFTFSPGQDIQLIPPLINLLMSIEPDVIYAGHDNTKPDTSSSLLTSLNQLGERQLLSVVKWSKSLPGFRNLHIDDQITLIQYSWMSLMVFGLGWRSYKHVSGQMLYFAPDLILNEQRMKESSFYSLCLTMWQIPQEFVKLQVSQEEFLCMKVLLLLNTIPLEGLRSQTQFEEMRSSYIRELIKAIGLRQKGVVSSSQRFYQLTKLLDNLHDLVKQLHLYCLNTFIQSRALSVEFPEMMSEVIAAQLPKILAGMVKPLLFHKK
Chain of Estrogen receptor (Homo sapiens) (P03372 whole entry, looked up): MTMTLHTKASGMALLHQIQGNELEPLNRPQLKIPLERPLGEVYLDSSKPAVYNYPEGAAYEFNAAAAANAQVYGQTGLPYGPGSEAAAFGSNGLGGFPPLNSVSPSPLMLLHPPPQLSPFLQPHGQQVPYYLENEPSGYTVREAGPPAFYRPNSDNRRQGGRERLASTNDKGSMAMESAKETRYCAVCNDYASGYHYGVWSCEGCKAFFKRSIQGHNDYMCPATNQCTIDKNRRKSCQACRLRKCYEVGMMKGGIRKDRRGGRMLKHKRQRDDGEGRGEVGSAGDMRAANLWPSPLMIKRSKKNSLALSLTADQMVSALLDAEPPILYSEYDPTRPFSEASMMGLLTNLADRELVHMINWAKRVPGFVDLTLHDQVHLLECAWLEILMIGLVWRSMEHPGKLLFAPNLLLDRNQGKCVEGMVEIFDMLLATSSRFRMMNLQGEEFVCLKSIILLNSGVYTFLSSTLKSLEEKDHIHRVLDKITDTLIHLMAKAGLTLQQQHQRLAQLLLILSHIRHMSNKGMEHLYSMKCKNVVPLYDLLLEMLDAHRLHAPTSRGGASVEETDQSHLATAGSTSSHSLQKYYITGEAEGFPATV
Chain of Thyrotropin receptor (Homo sapiens) (P16473 whole entry, looked up): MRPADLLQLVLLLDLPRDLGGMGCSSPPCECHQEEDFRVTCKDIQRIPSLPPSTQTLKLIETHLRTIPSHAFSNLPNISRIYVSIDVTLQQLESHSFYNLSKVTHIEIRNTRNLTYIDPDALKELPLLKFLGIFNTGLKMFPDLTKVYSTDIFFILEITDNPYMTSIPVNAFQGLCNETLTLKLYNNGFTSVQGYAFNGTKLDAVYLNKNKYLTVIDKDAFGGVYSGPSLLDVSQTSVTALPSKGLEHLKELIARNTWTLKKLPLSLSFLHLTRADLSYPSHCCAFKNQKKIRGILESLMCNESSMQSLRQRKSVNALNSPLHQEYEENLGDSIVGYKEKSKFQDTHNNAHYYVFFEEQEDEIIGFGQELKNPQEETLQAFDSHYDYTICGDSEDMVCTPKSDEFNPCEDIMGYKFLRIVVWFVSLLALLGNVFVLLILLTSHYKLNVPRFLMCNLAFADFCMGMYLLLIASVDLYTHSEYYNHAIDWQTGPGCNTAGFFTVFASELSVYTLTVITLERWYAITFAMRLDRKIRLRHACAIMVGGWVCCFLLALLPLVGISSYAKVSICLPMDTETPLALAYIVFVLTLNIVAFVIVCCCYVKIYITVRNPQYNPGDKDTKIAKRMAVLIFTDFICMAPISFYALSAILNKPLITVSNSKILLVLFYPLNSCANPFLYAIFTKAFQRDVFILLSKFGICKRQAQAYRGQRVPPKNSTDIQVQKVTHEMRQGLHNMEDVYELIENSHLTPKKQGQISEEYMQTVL
Chain of Estrogen receptor beta (Homo sapiens) (Q92731 whole entry, looked up): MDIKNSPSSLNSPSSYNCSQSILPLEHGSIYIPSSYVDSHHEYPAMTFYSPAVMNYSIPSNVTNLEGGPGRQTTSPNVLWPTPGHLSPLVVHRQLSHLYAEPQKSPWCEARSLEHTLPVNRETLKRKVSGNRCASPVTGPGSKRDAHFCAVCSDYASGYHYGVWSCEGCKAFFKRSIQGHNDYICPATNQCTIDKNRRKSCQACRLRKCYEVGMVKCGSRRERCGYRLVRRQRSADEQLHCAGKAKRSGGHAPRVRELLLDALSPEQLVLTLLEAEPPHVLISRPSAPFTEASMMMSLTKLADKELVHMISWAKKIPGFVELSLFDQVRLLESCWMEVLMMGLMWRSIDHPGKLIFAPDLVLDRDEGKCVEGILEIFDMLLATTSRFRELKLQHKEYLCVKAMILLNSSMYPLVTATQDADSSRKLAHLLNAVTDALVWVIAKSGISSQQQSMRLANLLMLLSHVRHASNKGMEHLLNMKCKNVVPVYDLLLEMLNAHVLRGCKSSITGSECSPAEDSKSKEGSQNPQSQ
Chain of Thyrotropin-releasing hormone receptor (Homo sapiens) (P34981 whole entry, looked up): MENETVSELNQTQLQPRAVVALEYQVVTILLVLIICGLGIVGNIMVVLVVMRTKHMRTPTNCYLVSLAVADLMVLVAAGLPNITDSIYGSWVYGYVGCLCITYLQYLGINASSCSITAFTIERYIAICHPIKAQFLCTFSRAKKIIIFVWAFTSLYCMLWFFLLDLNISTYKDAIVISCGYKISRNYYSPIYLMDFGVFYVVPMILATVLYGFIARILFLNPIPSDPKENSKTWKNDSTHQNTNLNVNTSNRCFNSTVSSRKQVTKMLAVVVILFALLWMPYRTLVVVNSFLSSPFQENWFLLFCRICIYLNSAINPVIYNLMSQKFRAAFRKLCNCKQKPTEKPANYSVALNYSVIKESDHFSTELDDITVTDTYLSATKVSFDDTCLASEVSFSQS
Chain of Androgen receptor (Homo sapiens) (P10275 whole entry, looked up): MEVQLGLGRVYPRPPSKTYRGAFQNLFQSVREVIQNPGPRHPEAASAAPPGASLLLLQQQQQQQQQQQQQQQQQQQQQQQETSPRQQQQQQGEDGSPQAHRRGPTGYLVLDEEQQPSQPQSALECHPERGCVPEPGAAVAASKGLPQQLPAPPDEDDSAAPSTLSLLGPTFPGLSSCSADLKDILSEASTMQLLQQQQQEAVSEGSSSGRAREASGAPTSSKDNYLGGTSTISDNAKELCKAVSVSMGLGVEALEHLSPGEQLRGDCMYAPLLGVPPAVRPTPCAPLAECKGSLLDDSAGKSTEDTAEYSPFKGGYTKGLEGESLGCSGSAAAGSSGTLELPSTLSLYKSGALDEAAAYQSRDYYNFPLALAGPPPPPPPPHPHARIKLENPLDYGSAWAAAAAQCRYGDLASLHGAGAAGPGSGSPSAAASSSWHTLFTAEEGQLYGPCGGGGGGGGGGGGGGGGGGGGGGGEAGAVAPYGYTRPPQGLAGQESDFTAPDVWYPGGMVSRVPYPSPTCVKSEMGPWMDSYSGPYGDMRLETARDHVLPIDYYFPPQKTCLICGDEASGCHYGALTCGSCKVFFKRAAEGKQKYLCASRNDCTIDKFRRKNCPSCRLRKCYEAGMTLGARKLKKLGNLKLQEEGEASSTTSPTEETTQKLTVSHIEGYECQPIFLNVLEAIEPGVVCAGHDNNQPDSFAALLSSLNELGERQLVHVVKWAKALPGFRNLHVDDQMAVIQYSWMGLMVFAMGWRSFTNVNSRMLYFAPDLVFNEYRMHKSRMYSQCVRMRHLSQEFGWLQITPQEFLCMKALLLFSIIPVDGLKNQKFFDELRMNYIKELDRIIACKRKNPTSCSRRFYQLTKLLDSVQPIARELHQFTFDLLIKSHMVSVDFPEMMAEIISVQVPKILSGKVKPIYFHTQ

COc1ccc([C@@H]2CC(=O)c3c(O)cc(O[C@@H]4O[C@H](CO[C@@H]5O[C@@H](C)[C@H](O)[C@@H](O)[C@H]5O)[C@@H](O)[C@H](O)[C@H]4O)cc3O2)cc1OC
not listed: [19] | [20]
inactive: all other assays above

CC/C=C(\C(=O)N[C@@H]1C(=O)N2C(C(=O)OCOC(=O)C(C)(C)C)=C(COC(N)=O)CS[C@H]12)c1csc(N)n1
not listed: [20]
inactive: all other assays above

O=[N+]([O-])c1cc(C(F)(F)F)ccc1Cl
not listed: [7]
inactive: all other assays above

CN=C(NC#N)NCCSCc1nc[nH]c1C
not listed: [20]
inactive: all other assays above

CCCCCCC(=O)O
not listed: [17] | [18] | [20]
inactive: all other assays above

Nc1cccc(C(F)(F)F)c1
not listed: [19] | [20]
inactive: all other assays above

CC(C=O)Cc1ccc(C(C)(C)C)cc1 (stereo not given)
not listed: [7]
inactive: all other assays above

O=C(O)Cc1c[nH]c2ccccc12
not listed: [7] | [17] | [18] | [20]
inactive: all other assays above

— PubChem BioAssay (Tox21)
